# Shown are actives, neighbours in structure and some others; about 4.3% of the full set was active somewhere.
# HGIII-sPLA2 inh: human group III sPLA2 inhibitors, primary screen, biochemical, QFRET, BODIPY PC-A2 liposome substrate; QFRET BODIPY PC-A2 liposome hydrolysis, fluorescence; inhibition, % at 12.2 µM; 0.56% of 370,000 active; AID 743126, 2013;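 active means inhibition above mean plus 3 SD of compounds lying within the high and low control bounds, cut at about 19% in these data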;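 further: 0% = median of test compound wells and 100% = no enzyme DMSO wells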
# Target sequence (Q9NZ20 whole entry, looked up): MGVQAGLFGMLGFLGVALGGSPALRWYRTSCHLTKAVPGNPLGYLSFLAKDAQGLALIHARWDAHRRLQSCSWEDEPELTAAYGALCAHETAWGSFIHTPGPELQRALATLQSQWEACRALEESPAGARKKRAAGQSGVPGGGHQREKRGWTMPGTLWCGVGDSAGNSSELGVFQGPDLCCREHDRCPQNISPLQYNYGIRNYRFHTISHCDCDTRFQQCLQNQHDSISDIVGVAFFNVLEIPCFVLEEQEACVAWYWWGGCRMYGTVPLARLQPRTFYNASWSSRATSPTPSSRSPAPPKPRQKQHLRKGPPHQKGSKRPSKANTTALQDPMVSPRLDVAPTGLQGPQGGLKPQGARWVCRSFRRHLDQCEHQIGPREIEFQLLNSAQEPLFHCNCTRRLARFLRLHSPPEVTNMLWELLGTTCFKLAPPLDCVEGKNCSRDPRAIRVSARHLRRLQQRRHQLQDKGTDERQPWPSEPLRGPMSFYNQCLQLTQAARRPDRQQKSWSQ
# NR3A LBD binder: binders of NR3A ligand-binding domain, primary screen, biophysical, differential scanning fluorimetry, uHTS; Tm shift relative to glycine control, % at 25 µM; AID 1259313, 2017; Glutamate receptor ionotropic, NMDA 3A (GRIN3A) ligand-binding domain; NR3A LBD differential scanning fluorimetry, Tm shift; 0% = protein alone, 100% = glycine-bound protein; 2.5% of 340,000 active;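 active means melting temperature shift of at least 10% of the positive control shift, at one fixed dose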
# ADAM17 inh: ADAM17 inhibitors, primary screen, biochemical, QFRET; Disintegrin and metalloproteinase domain-containing protein 17 (Homo sapiens), P78536; 0.83% of 370,000 active; AID 720648, 2013; inhibition, % at 6.95 µM; recombinant ADAM17, EDANS/DABCYL FRET peptide cleavage;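 active means inhibition above the mean of compounds lying between control limits plus 3 SD, set per campaign, cut at about 8.5% in these data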;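 further: 0% = DMSO-only wells as the low control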
# ADAM10 inh: human ADAM10 inhibitors, primary screen, biochemical, QFRET, HTS | Disintegrin and metalloproteinase domain-containing protein 10 (Homo sapiens), O14672 | recombinant ADAM10, EDANS/DABCYL FRET peptide cleavage, 3 h | inhibition, % at 7 µM | 0.62% of 370,000 active | AID 720582, 2013;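 active means inhibition above a per-campaign cutoff equal to the mean of compounds falling between control-based bounds plus 3 SD, cut at about 20% in these data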;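 further: 0% = DMSO wells while the 100% control is not disclosed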
# FAS-TE inh: FAS thioesterase domain inhibitors, primary screen, biochemical, fluorescence intensity, uHTS; Fatty acid synthase (Homo sapiens), P49327; recombinant FAS-TE, OMFH fluorogenic substrate, fluorescence endpoint; inhibition, % at 15 µM; 0.67% of 360,000 active; AID 602261, 2012;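 active means compounds whose normalised, plate-corrected inhibition of enzyme fluorescence in the single-dose primary screen is 50% or more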;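 further: 0% = DMSO with enzyme and 100% = substrate without enzyme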
# FAS-TE inh conf: FAS thioesterase domain inhibitors, confirmation, biochemical, fluorescence intensity, single concentration; shares compounds with FAS-TE inh; recombinant FAS-TE, OMFH fluorogenic substrate; inhibition, % at 15 µM; 45% of 2,300 active; AID 624325, 2012;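 active means compounds inhibiting the enzyme by at least 50% at 15 µM in any one of the replicates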;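 further: 0% = enzyme with DMSO only and 100% = wells lacking enzyme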
# Numbers without * were called inactive; / = no result given.
SMILES,HGIII-sPLA2 inh,NR3A LBD binder,ADAM17 inh,ADAM10 inh,FAS-TE inh,FAS-TE inh conf
N#C/C(=C\c1c(N2CCN(c3ccccc3)CC2)nc2ccccn2c1=O)S(=O)(=O)c1ccccc1,10.6,-8.5,-6.3,-1.6,70.6*,9.1
O=C(Nc1cccc(S(=O)(=O)C(F)F)c1)c1ccc(S(=O)(=O)N2CCCCC2)cc1,-46.4,-7.4,6.8,16.6,25.8,/
CC1CCN(C(=O)c2ccc3c(Cl)c4c(nc3c2)CCCC4)CC1,-3.4,-3.1,-0.8,-2.0,71.3*,78.3*
C[C@@H]1CC=C[C@H]2[C@H]1C(=O)N(Cc1ccccc1)[C@H]2c1ccc(-c2ccc(F)cc2)cc1F,-3.2,-0.5,-4.7,-8.5,28.4,/
C[C@@H]1C=CCCO[C@]12C(=O)N(Cc1ccccc1C(F)(F)F)c1ccccc12,10.2,/,-4.2,-13.7,/,/
C=CCn1c(COc2ccc(C)cc2)nnc1SCC(=O)Nc1cc(Cl)cc(Cl)c1,0.2,/,4.6,6.9,/,/
O=C(c1cccs1)N1N=C(c2ccc(O)cc2)CC1c1ccccc1 (configuration not stated),-25.2,6.0,-17.2,-63.0,6.2,/
Cc1cc(C)n2nc(SCc3cccc(F)c3)nc2n1,-1.7,-2.0,-1.7,-4.0,-1.4,/
COc1ccc(C)cc1NC(=O)Nc1ccc2c(c1)CCC2,-11.2,11.1*,4.9,1.9,10.9,/
C[C@H]1COc2cc(N3CCSCC3)ccc2S(=O)(=O)N1C,16.7,/,-6.8,-17.1,/,/
C=CCn1c(C)cc(C(=O)CSc2nc3ccccc3[nH]2)c1C,-7.0,2.0,-7.8,-1.8,2.6,/
COc1cccc(OCCOc2ccc(/C=C3/SC(=S)NC3=O)cc2)c1,-5.5,10.3*,-1.2,4.8,67.7*,39.8
Brc1ccc2nc(-c3ccc(CN4CCC(c5nc6ccccc6[nH]5)CC4)cc3)c(-c3ccccc3)nc2c1,1.8,/,2.6,0.1,/,/
O=C1Nc2ccccc2/C1=C/C(=O)c1cccs1,11.1,0.4,1.9,-2.9,-0.9,/
COc1ccccc1NS(=O)(=O)c1cc(NC(=O)/C=C/c2cccs2)ccc1N1CCOCC1,2.8,2.6,2.5,-5.3,82.1*,22.0
CCCCCn1c(C)c(CC(=O)Nc2ccc(Oc3cccnc3)c(C)c2)c2ccccc21,-23.8,/,2.1,0.8,/,/
CCOc1ccccc1N1CCN(C(=S)NC(=O)C23CC4CC(CC(C4)C2)C3)CC1,4.4,-0.3,-0.1,-6.0,51.1*,14.8
CCC(CC)NC(=O)O[C@H]1CC[C@@]23CCCN2C(=O)CCC[C@H]3[C@H]1C,0.3,/,-2.2,5.2,/,/
O=C(O)c1ccc(NC(=O)c2cccc(S(=O)(=O)Nc3ccc(C(=O)O)cc3)c2)cc1,5.8,-0.6,-4.5,-6.5,-5.5,/
Cc1ccc(N2C(=O)N3[C@H](c4ccc(Cl)cc4)[C@@H]4C(=O)N(C5CCCCC5)C(=O)[C@@H]4[C@]3(Cc3ccccc3)C2=O)cc1,1.4,4.0,-4.6,7.8,93.0*,37.5
Cc1ccc(NC(=O)CN2C(=O)CSc3ccc(S(=O)(=O)N4CCCCC4)cc32)cc1,-7.2,-4.1,3.6,10.0,55.7*,41.8*
COc1ccc(Cn2c(C)nc3ccc([N+](=O)[O-])cc3c2=O)cc1,-1.6,3.5,-0.2,2.9,70.0*,47.8*
N/C(=N\c1nc2c(c(=O)[nH]1)CCCC2)Nc1ccccc1Sc1ccccc1,0.8,-3.0,-1.9,-0.1,51.3*,12.8
C=CCN1[C@@H](C)COc2cc(N3CCSCC3)ccc2S1(=O)=O,5.0,/,1.7,7.1,/,/
O=C(Nc1ccc(Br)cc1)O[C@@H]1CC[C@@]23CCCN2C(=O)CCC[C@H]3C1,-7.4,/,3.5,9.3,/,/
SMILES,HGIII-sPLA2 inh,NR3A LBD binder,ADAM17 inh,ADAM10 inh,FAS-TE inh,FAS-TE inh conf
COc1ccc(OC[C@@H](O)CN2CCC(C(O)(c3ccccc3)c3ccccc3)CC2)cc1,-19.9,/,6.7,1.5,/,/
Cc1csc(N(C(=O)CCNC(=O)c2ccc([N+](=O)[O-])cc2)c2ccccc2)n1,4.2,0.7,-4.7,-4.5,72.4*,78.1*
CCOC(=O)c1cc(CC)sc1NC(=O)c1cc([N+](=O)[O-])ccc1N1CCOCC1,4.0,-8.1,-2.1,4.5,61.1*,20.8
CCOC(=O)[C@]12CCCC=C1N(Cc1ccc(OC)cc1)C(=O)[C@@H]2CC(=O)NCCc1ccccc1OC,-12.9,/,2.0,6.3,/,/
COc1ccc(CN(C)CCCn2ccc(NC(=O)OCc3ccccc3)nc2=O)cc1OC,6.2,/,0.2,1.8,0.5,/
O=C(CN1c2ccccc2Sc2ccccc21)N/N=C/c1ccc(Cl)cc1Cl,0.3,14.8*,-3.4,4.8,36.2,/
C[C@H]1CN([C@@H](C)CO)C(=O)Cc2cc(NC(=O)Nc3ccccc3)ccc2O[C@H]1CN(C)Cc1ccccc1,-44.9,-22.2,5.5,18.5,7.4,/
CCCC1(C(=O)O)NC(c2ccccc2O)C2C(=O)N(Cc3ccccc3)C(=O)C21 (configuration not stated),0.5,-1.2,-4.2,-12.8,-4.5,/
O=C(CCN1C(=O)/C(=C/c2ccccc2Cl)SC1=S)Nc1ccccc1C(=O)O,-9.7,0.9,-4.1,-3.0,71.0*,76.6*
O=C(Nc1cccc(S(=O)(=O)N2CCCCC2)c1)c1ccc2c(=O)n3c(nc2c1)CCCCC3,-22.4,-9.3,4.8,7.8,59.7*,21.6
Nc1ccc2nc(-c3cccc(-c4nc5ccc(N)cc5[nH]4)n3)[nH]c2c1,-4.0,-6.2,-3.6,0.6,3.4,/
COc1ccc(OC)c(S(=O)(=O)n2nc(-c3ccccc3)cc2N)c1,-13.7,21.9*,3.0,-6.3,5.3,/

# Source: PubChem
